The list is not random: actives were taken first. Their share in the collection is about 7.6%.
hERG WT inh: KCNH2 (human, wildtype) channel inhibition; U2OS, BacMam KCNH2, thallium flux FluxOr; hits give low values; activity change, % at 1.84 µM; actives 0.37% (n = 340,000); AID 720551;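 active = maximum activity change below -70%; inconclusive = maximum activity change between -70% and -50%; inactive = maximum activity change above -50%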
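U2OS cells were transduced with wild-type KCNH2 virus (2.03 x 10^8 / mL) for 4 h at room temperature, then cultured overnight at 37 C. Thallium flux was read with FluxOr dye. Rate constants were normalized to DMSO controls.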
KB-3-1 tox: KB-3-1 parental cell cytotoxicity. KB-3-1 viability, CellTiter-Glo ATP luminescence, 72 h. actives 1.4% (n = 400,000). Potency, µM (titrated, usually from 46.1 µM), usual class: cytotoxic; also: nearly all actives have a fitted effect of over 60% in size
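72 h, 37 °C compound treatment of KB-3-1 parental cells; CellTiter-Glo added, 10 min, luminescence read. Data corrected against DMSO-only plates and normalized before curve fitting.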
MCF10A rereplic: DNA re-replication induction in MCF 10a cells | MCF 10A DNA re-replication, Hoechst nuclear intensity, 48 h | Potency, µM (series often up to 46.1 µM), usual class: activators | actives 2.9% (n = 350,000); also: nearly all actives have a fitted effect of over 50% in size
SW480 rereplic: inducers of DNA re-replication in SW480 colon cancer cells; Potency, µM (highest dose often 46.1 µM), actives largely listed as activators; actives 1.8% (n = 340,000); AID 624297; SW480 DNA re-replication, Hoechst DNA content imaging, 48 h; also: nearly all actives have a fitted effect of over 55% in size
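Image-based read-out: total Hoechst fluorescence of nuclei (405 nm excitation, 500-530 nm emission), with hits raising the fraction of high-intensity nuclei. SW480 colon cells incubated 48 hr with compounds at 37 C.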
KCNH2 3.1 block: inhibitors of human KCNH2 3.1 potassium channel isoform. U2OS KCNH2 3.1, thallium flux FluxOr; hits give low values. activity change, % (tested at about 1.8 µM). actives 0.95% (n = 340,000). AID 720553;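 active = maximum activity change below -70%; inconclusive = maximum activity change from -70% to -50%; inactive = maximum activity change above -50%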;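 also: thallium influx rate constant from kinetic fluorescence after stimulation buffer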
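Measured as rate of thallium-driven FluxOr signal in transduced U2OS cells carrying the 3.1 channel, read kinetically for 2 min upon stimulation; values are rate constants scaled to DMSO control wells.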
KB-V1 cytotox: KB-V1 MDR subline cytotoxicity; KB-V1 MDR cells viability, CellTiter-Glo, 72 h; AID 1347076; actives 3.4% (n = 400,000); Potency, µM (top dose mostly 46.1 µM), actives largely listed as cytotoxic; also: nearly all actives have a fitted effect of over 60% in size
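Cytotoxicity toward P-gp-expressing KB-V1 cells was determined as loss of CellTiter-Glo luminescence after 72 h at 37 degrees C. Compounds were tested in quantitative HTS format across a concentration range, with curves fitted to normalized data.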
Numbers stand for hits; 0 = inactive; ? = inconclusive; - = no result shown. Unless noted, calls follow the shape of the dose curve; as a rule, active = well fitted curve in the direction sought with a large enough effect; inconclusive = small, poorly fitted or top-dose-only effect, or another doubt; inactive = no such curve, though single readings can be large; an effect the other way counts as inactive or inconclusive.

SMILES | hERG WT inh | KB-3-1 tox | MCF10A rereplic | SW480 rereplic | KCNH2 3.1 block | KB-V1 cytotox
S=C(NCCc1ccccc1)N1CCN(Cc2ccc(Cl)c(Cl)c2)CC1 | 0 | ? | 0 | 0 | 0 | 0
O=C(COc1ccc(/C=N/NC(=O)c2cc3ccccc3o2)cc1Br)Nc1ccccc1 | 0 | 13µM | ? | ? | 0 | ?
S=C(NCCSCc1ccc(Cl)cc1)Nc1ccccc1 | 0 | 0 | 0 | 0 | 0 | ?
C=CCNC(=S)N/N=C/c1ccc(N(CC)Cc2ccccc2)cc1 | 0 | ? | ? | 18.4µM | 0 | 13µM
CCOC(=O)/C(=C\c1ccccc1)C(=O)CCN1CCOCC1 | 0 | 0 | 21µM | 0 | 0 | ?
COCCCNC(=O)c1cc2c(=O)n3cccc(C)c3nc2n(C(C)C)c1=N | 0 | 0 | ? | 2.8µM | 0 | 0
Cn1c(=O)c2c(nc(SCC(=O)Nc3ccc(F)cc3F)n2Cc2ccccc2)n(C)c1=O | - | 0 | - | - | - | 0
c1ccc(CCNc2ncnc3ccccc23)cc1 | 0 | ? | 0 | 0 | 0 | ?
Cc1ccc2c(c1)N(C(=O)N1CCC(C(=O)NC3CCCCCC3)CC1)CC(C)O2 (stereo not given) | - | 0 | - | - | - | 0
COc1ccc(OC)c(C2=NOC(C(=O)NCc3cccs3)C2)c1 (stereo not given) | 0 | 20.6µM | ? | ? | 0 | ?
NC(=O)c1cc([N+](=O)[O-])ccc1NCc1cccc2ccccc12 | 0 | 0 | ? | 0 | 0 | ?
O=C(CSc1nnc(SCc2ccccc2)s1)NNC(=S)Nc1ccccc1 | -85 | 0 | 0 | 0 | 0 | ?
COC(=O)C1=CN(c2cccc(OCc3ccccc3)c2)C(N)=C(C#N)C1c1ccccc1 (stereo not given) | - | 0 | - | - | - | ?
CC(C)(C)c1ccc(CSc2nc3c(c(=O)[nH]2)CCCC3)cc1 | - | 0 | - | - | - | 0
Cc1cc(C)c2c(c1)-c1c(ssc1=S)C(C)(C)N2C(=O)CSc1nncn1C | 0 | 20.6µM | ? | 0 | 0 | 23.1µM
COc1cccc(C2c3cc4c(cc3OC(N3CCCC3)C2C)OCO4)c1O (stereo not given) | 0 | 20.6µM | ? | ? | - | 8.2µM
CCc1cccc2c(N=O)c(O)[nH]c12 | 0 | ? | 0 | 0 | 0 | 16.4µM
O=C(NCCC1=CCCCC1)C1CCC(CNS(=O)(=O)c2ccccc2)CC1 (stereo not given) | 0 | 0 | ? | 0 | 0 | 8.2µM
CCC(C)NCCOCCOc1ccc(C)cc1Br (stereo not given) | 0 | 0 | 0 | 0 | 0 | 0
Cc1oc(-c2cc(Cl)cc(Cl)c2)cc1C(=O)NCCc1ccccc1 | 0 | 0 | 14.6µM | 0 | 0 | ?
COc1ccc2[nH]c3c(c2c1)CCNC3C1CC=C(C)CC1 (stereo not given) | 0 | 21µM | 0.58µM | ? | 0 | ?
CCOC(=O)C1CCN(C(=S)Nc2cccc(C)c2C)CC1 | 0 | 0 | 0 | 0 | 0 | 0
COCCOC(=O)C1=C(C)NC(=O)NC1c1cccs1 (stereo not given) | 0 | 0 | 0 | 0 | 0 | 0
Cc1noc(C)c1C(=O)Nc1ccc(-n2ccc(C(F)(F)F)n2)cc1 | 0 | 0 | 0 | 0 | 0 | 0
Cc1cccc2cc(C(c3nnnn3CC3CCCO3)N3CCCc4ccccc43)c(=O)[nH]c12 (stereo not given) | 0 | 0 | 0 | 0 | 0 | 18µM
SMILES | hERG WT inh | KB-3-1 tox | MCF10A rereplic | SW480 rereplic | KCNH2 3.1 block | KB-V1 cytotox
Oc1ccccc1C1C=C(c2ccc3c(c2)OCO3)NC(c2ccc(Br)cc2)N1 (stereo not given) | - | 0 | - | - | - | 0
CC1(c2nnnn2-c2ccc3c(c2)OCCO3)CCC(=O)N1CC(F)(F)F (stereo not given) | - | 0 | - | - | - | 0
CCOc1ccc(OCC)c(S(=O)(=O)N2CCN(c3cccc(C)c3C)CC2)c1 | - | 0 | - | - | - | ?
O=C1c2ccc3c4c(ccc(c24)C(=O)N1CCCCO)C(=O)N(CCCCO)C3=O | 0 | 3.7µM | ? | ? | 0 | ?
CC(C)[C@H](NC(=O)C1CCCC1)c1nc2ccccc2[nH]1 | 0 | 0 | 9.2µM | ? | 0 | 0
O=C1c2cccc3cccc(c23)C(=O)N1c1ccccc1Cl | 0 | 0 | 0 | 0 | 0 | 0
c1cncc(CNc2nc(-c3cccnc3)nc3ccccc23)c1 | 0 | 0 | 0 | 0 | 0 | 0
Cc1ccc(CNC(=O)C(=O)NCC2CCCN2S(=O)(=O)c2cccs2)cc1 (stereo not given) | 0 | 0 | 0 | 0 | 0 | 9.2µM
CSCCC(NS(=O)(=O)c1cccs1)C(=O)Nc1ccc(C)c(Cl)c1 (stereo not given) | - | 0 | - | - | - | 0
CNc1ncnc(Sc2nc(N)nc3nc[nH]c23)c1[N+](=O)[O-] | 0 | ? | ? | 2.91µM | 0 | 1.03µM
Cc1c(C(=O)Nc2ccccc2Cl)sc2ncnc(N(C)C3CCCCC3)c12 | - | 0 | - | - | - | 0
Cc1ccc(S(=O)(=O)CCC(=O)OCC(=O)c2cc(C)ccc2C)cc1 | 0 | 0 | 0 | 0 | 0 | 0
CCOC(=O)c1sc(NC(=O)c2ccc(S(=O)(=O)N(CC)CC)cc2)nc1C | 0 | 0 | 0 | 0 | 0 | 0
CSc1nc2cc(Oc3cccc(Cl)c3Cl)c(Cl)cc2[nH]1 | 0 | 0 | 9.2µM | 0 | 0 | 0
CC(=NCCc1c(C)[nH]c2ccc(OC(F)(F)F)cc12)C1=C(O)CC(c2ccccc2)CC1=O (stereo not given) | 0 | 4.6µM | 8.2µM | 8.2µM | 0 | ?
COc1ccc(OC)c(NC(=O)c2cccc(N3C(=O)C4C5C=CC(C6CC56)C4C3=O)c2)c1 (stereo not given) | -167 | 0 | 0 | 0 | 0 | ?
COc1ccc(CC2S/C(=N/N=C/c3ccccc3O)NC2=O)cc1 (stereo not given) | 0 | ? | 23.1µM | 2.91µM | 0 | 0
Cc1cccc(NC(=O)Cn2cnc3c(oc4ccccc43)c2=O)c1C | 0 | 0 | 0 | 0 | 0 | 0
CCCc1nc2ccccc2c(C(=O)OCC(=O)Nc2ccc(S(=O)(=O)N3CCOCC3)cc2)c1CC | 0 | ? | ? | 20.6µM | 0 | 3.26µM
CCOCCCn1c(=NC(C)=O)c(C#N)cc2c(=O)n3cccc(C)c3nc21 | 0 | 0 | ? | 13µM | 0 | ?
CC(NC(=O)c1cc(-c2ccc(Cl)cc2)on1)c1ccccc1 (stereo not given) | - | ? | - | - | - | 0
CCOc1ccc(N(CC(=O)Nc2ccccc2C(=O)N2CCOCC2)S(=O)(=O)c2ccc(F)cc2)cc1 | 0 | 0 | 0 | 0 | 0 | 4.6µM
COc1cc(C(=O)NCC(c2cccs2)N2CCc3ccccc32)cc(OC)c1OC (stereo not given) | 0 | 0 | 0 | 0 | 0 | 0
O=C(COc1ccccc1Cl)Nc1ccc(-c2nc3ccccc3s2)cc1 | - | 0 | - | - | - | ?
CNc1ccc(Br)cc(C(=O)/C=C/c2cc(OC)ccc2OC)c1=O | 0 | ? | ? | ? | 0 | 18µM
O=C(N/N=C/c1cc2c(cc1Cl)OCO2)c1cc(-c2ccccc2)n[nH]1 | 0 | 0 | ? | 0 | 0 | 0
